Data reported in the supplement of paper PMC13380429.

Legend:
[1] = test system: Vero E6 infected with SARS-CoV-2; experiment: morphology score (similarity to uninfected cells); higher = more like uninfected cells; conditions: 24 h
[2] = test system: Vero E6 infected with SARS-CoV-2; experiment: SARS-CoV-2 infection rate relative to infected DMSO; higher = more infection, active = 60 or less; conditions: 24 h

Row | Structure (SMILES) | morphology score [1] | SARS-CoV-2 infection rate [2]
1 | CCC(C/C=C/c1ccccc1)(c1ccccc1)N(C)CC1CC1 (configuration not stated) [igmesine] (10 µM) | 0.316 | 97.5% (inactive)
2 | Cc1ccc(C23CNCC2C3)cc1 (configuration not stated) [bicifadine] (10 µM) | 0.0287 | 107% (inactive)
3 | C[C@@H]1CN([C@H]2CC[C@](C#N)(c3ccc(F)cc3)CC2)CC[C@]1(C(=O)O)c1ccccc1 [levocabastine] (10 µM) | -0.0824 | 112% (inactive)
4 | O=C1C[C@@H](c2ccc(O)cc2)Oc2cc(O)ccc21 (10 µM) | 0.025 | 110% (inactive)
5 | Cn1nc(-c2cccc(F)c2)n(C)c1=S [suritozole] (10 µM) | 0.141 | 101% (inactive)
6 | NS(=O)(=O)c1cc(Cl)c(Cl)c(S(N)(=O)=O)c1 [diclofenamide] (10 µM) | 0.298 | 84.5% (inactive)
7 | CC(COc1ccccc1)N(CCCl)Cc1ccccc1 (configuration not stated) [phenoxybenzamine] (10 µM) | 0.146 | 106% (inactive)
8 | O=c1oc2cc(O)ccc2s1 [tioxolone] (10 µM) | 0.0494 | 104% (inactive)
9 | O=C(OCC(O)CO)c1ccccc1Nc1ccnc2cc(Cl)ccc12 (configuration not stated) [glafenine] (10 µM) | 0.535 | 83% (inactive)
10 | Clc1ccccc1CNC[C@H]1CC[C@H](CNCc2ccccc2Cl)CC1 (10 µM) | 0.523 | 49% (active)
11 | COc1ccc(CN2C(=O)C(=O)c3cc(OC(F)(F)F)ccc32)cc1 (0.833333 µM) | 0.0284 | 102% (inactive)
12 | S=C=Nc1ccc(N=C=S)cc1 [bitoscanate] (10 µM) | -0.0255 | 106% (inactive)
13 | Cc1ncc(CSSCc2cnc(C)c(O)c2CO)c(CO)c1O [pyritinol] (10 µM) | 0.0152 | 100% (inactive)
14 | CN(C)C(=O)c1cc2cnc(Nc3ccc(N4CCNCC4)cn3)nc2n1C1CCCC1 [ribociclib] (10 µM) | 0.244 | 113% (inactive)
15 | CCOc1c(N2CCOCC2)cnn(C)c1=O [emorfazone] (10 µM) | 0.185 | 100% (inactive)
16 | Oc1ccc2c3c1O[C@H]1c4c(c5ccccc5n4Cc4ccccc4)C[C@@]4(O)[C@@H](C2)N(CC2CC2)CC[C@]314 [N-benzylnaltrindole] (0.833333 µM) | 0.148 | 102% (inactive)
17 | Cn1cc(C(F)(F)F)nc1-c1ccc(OCC(O)CNCCOc2ccc(O)c(C(N)=O)c2)cc1 (configuration not stated) (10 µM) | -0.123 | 112% (inactive)
18 | O=C1C[C@@H](c2ccc(O)cc2)Oc2cc(O)cc(O)c21 [naringenin] (10 µM) | 0.0218 | 98.5% (inactive)
19 | CCOC(=O)c1c(CSc2ccccc2)n(C)c2cc(Br)c(O)c(CN(C)C)c12 [arbidol] (10 µM) | 0.126 | 87.5% (inactive)
20 | O=C(c1ccc(/C=C/c2n[nH]c3ccccc23)cc1)N1CCNCC1 (10 µM) | 0.964 | 94.5% (inactive)
21 | CCCCC1=NC2(CCCC2)C(=O)N1Cc1ccc(-c2ccccc2-c2nnn[nH]2)cc1 [irbesartan] (10 µM) | 0.0469 | 96.5% (inactive)
22 | NC(=O)c1nc(F)cnc1O [Favipiravir] (10 µM) | 0.0924 | 108% (inactive)

Row | Structure (SMILES) | morphology score [1] | SARS-CoV-2 infection rate [2]
23 | CC(=O)CC(c1ccccc1)c1c(O)c2ccccc2oc1=O (configuration not stated) [warfarin] (10 µM) | -0.0329 | 106% (inactive)
24 | CCCCCCCC/C=C/C(=O)O [trans-2-undecenoic-acid] (10 µM) | 0.204 | 112% (inactive)
25 | COc1cc(Nc2ncc(F)c(Nc3ccc4c(n3)NC(=O)C(C)(C)O4)n2)cc(OC)c1OC (10 µM) | 0.09 | 124% (inactive)
26 | CC(C)[C@H](CO)Nc1nc(Nc2cc(N)cc(Cl)c2)c2ncn(C(C)C)c2n1 [aminopurvalanol-a] (0.833333 µM) | -0.224 | 108% (inactive)
27 | NCC(=O)O (10 µM) | 0.146 | 104% (inactive)
28 | Nc1nc(=O)n([C@H]2C[C@H](O)[C@@H](CO)O2)cc1Cl [cytochlor] (10 µM) | 0.156 | 102% (inactive)
29 | COc1ccccc1OCC(O)CO (configuration not stated) [guaifenesin] (10 µM) | -0.044 | 112% (inactive)
30 | O=C(Nc1nc2ccc(NC(=O)C34CC5CC(CC(C5)C3)C4)cc2s1)c1ccccc1 (0.833333 µM) | -0.0802 | 105% (inactive)
31 | O=C(Cn1c(=O)sc2ccc(Cl)cc21)N1CCN(CCO)CC1 [tiaramide] (10 µM) | 0.00737 | 104% (inactive)
32 | COc1cccc(C(=O)CCN[C@@H](C)[C@H](O)c2ccccc2)c1 [oxyfedrine] (10 µM) | 0.217 | 102% (inactive)
33 | CCCC[C@H]1OC(=O)c2ccccc21 [butylphthalide] (10 µM) | -0.108 | 102% (inactive)
34 | Cc1cc(C(C)(C)C)cc(C)c1CC1=NCCN1 [xylometazoline] (10 µM) | -0.0246 | 106% (inactive)
35 | N=C(NCc1ccc(Cl)cc1)SCCCc1c[nH]cn1 [clobenpropit] (10 µM) | 0.14 | 104% (inactive)
36 | CCc1ccc(/C=C2/SC(=S)NC2=O)cc1 (10 µM) | 0.0397 | 92.5% (inactive)
37 | COc1cc(N2CCOCC2)ccc1Nc1ncc(Cl)c(Nc2ccccc2NS(C)(=O)=O)n1 (10 µM) | -0.034 | 103% (inactive)
38 | CCCCCCCCCCCCCCCc1cccc(OCC(=O)NCCO)c1 (10 µM) | -0.00804 | 106% (inactive)
39 | COc1cc(C(C)=O)ccc1O [apocynin] (10 µM) | 0.331 | 97% (inactive)
40 | Cc1nc2ccc(NC(=O)Nc3ccnc4cccnc34)cc2o1 (10 µM) | 0.053 | 99.5% (inactive)
41 | Cc1cnc(NC(=O)Nc2cc(Br)c(C)cc2OC[C@@H]2CNCCO2)cn1 (0.833333 µM) | 0.0474 | 111% (inactive)
42 | CCN(CC)C(=S)SSC(=S)N(CC)CC [disulfiram] (10 µM) | 0.548 | 23% (active)
43 | CN1CCN(c2ccc(C(=O)Nc3n[nH]c4ccc(Cc5cc(F)cc(F)c5)cc34)c(NC3CCOCC3)c2)CC1 [entrectinib] (0.833333 µM) | 0.134 | 96.5% (inactive)
44 | Cn1nnc2c(C(N)=O)ncn2c1=O [temozolomide] (10 µM) | -0.0949 | 114% (inactive)

Row | Structure (SMILES) | morphology score [1] | SARS-CoV-2 infection rate [2]
45 | O=C(O)Cc1ccc2c(c1)C(=O)c1ccccc1CO2 [isoxepac] (10 µM) | 0.152 | 103% (inactive)
46 | Cc1ccc(-c2nn(C(C)(C)CNC(=O)c3ncccc3C)c3ncnc(N)c23)cc1 [WEHI-345-analog] (0.833333 µM) | -0.0639 | 122% (inactive)
47 | [Cl][Ti][Cl].c1cc[cH-]c1.c1cc[cH-]c1 [titanocene-dichloride] (10 µM) | 0.163 | 84% (inactive)
48 | COC(=O)c1ccccc1O [methyl-salicylate] (10 µM) | -0.162 | 110% (inactive)
49 | O=C1Nc2ccc(Cl)cc2[C@@](C#CC2CC2)(C(F)(F)F)O1 [efavirenz] (10 µM) | 0.0664 | 108% (inactive)
50 | OC[C@H]1O[C@H](O[C@H]2[C@H](O)[C@@H](O)[C@H](O)O[C@@H]2CO)[C@H](O)[C@@H](O)[C@@H]1O [D-(+)-maltose] (10 µM) | 0.129 | 86% (inactive)
51 | Nc1nc(O)c2ncn(CCC(CO)CO)c2n1 [penciclovir] (10 µM) | 0.0743 | 93.5% (inactive)
52 | CCCCCCCCCC(=O)OCCN1CCN(CCCN2c3ccccc3Sc3ccc(C(F)(F)F)cc32)CC1 [fluphenazine-decanoate] (10 µM) | -0.147 | 112% (inactive)
53 | [I-].[K+] [potassium-iodide] (10 µM) | -0.0371 | 114% (inactive)
54 | O=C1CNC(=O)CN1 [piperazinedione] (0.833333 µM) | 0.0804 | 106% (inactive)
55 | Nc1nc2c(cnn2CCc2ccccc2)c2nc(-c3ccco3)nn12 (10 µM) | -0.139 | 112% (inactive)
56 | CCOc1cncc(/C=C/CCNC)c1 (10 µM) | -0.0406 | 108% (inactive)
57 | Cc1[nH]c(/C=C2\C(=O)Nc3ccc(S(=O)(=O)Cc4c(Cl)cccc4Cl)cc32)c(C)c1C(=O)N1CCC[C@@H]1CN1CCCC1 (0.833333 µM) | 0.159 | 106% (inactive)
58 | CCOc1ccc(S(=O)(=O)O)c2cccnc12 [actinoquinol] (10 µM) | 0.0631 | 112% (inactive)
59 | O=c1c(-c2ccc(O)cc2)coc2c([C@@H]3O[C@H](CO)[C@@H](O)[C@H](O)[C@H]3O)c(O)ccc12 [puerarin] (10 µM) | 0.0648 | 98.5% (inactive)
60 | C[C@@H]1CN(c2c(F)c(N)c3c(=O)c(C(=O)O)cn(C4CC4)c3c2F)C[C@H](C)N1 [sparfloxacin] (10 µM) | -0.0335 | 115% (inactive)
61 | CC[C@H](NC(=O)c1c(C)c(-c2ccccc2)nc2ccccc12)c1ccccc1 (10 µM) | 0.0423 | 101% (inactive)
62 | CCc1c(C(=O)NCCc2ccc(N3CCCCC3)cc2)[nH]c2ccc(Cl)cc12 (10 µM) | -0.0889 | 124% (inactive)
63 | Cc1cc2nc3c(=O)[nH]c(=O)nc-3n(C)c2cc1C=O (10 µM) | 0.102 | 100% (inactive)
64 | CS(=O)(=O)c1ccc([C@@H](O)[C@@H](CO)NC(=O)C(Cl)Cl)cc1 [thiamphenicol] (10 µM) | -0.172 | 118% (inactive)
65 | COc1ccc(-c2oc3c(CC=C(C)C)c(O[C@@H]4O[C@H](CO)[C@@H](O)[C@H](O)[C@H]4O)cc(O)c3c(=O)c2O[C@@H]2O[C@@H](C)[C@H](O)[C@@H](O)[C@H]2O)cc1 [icariin] (10 µM) | 0.141 | 106% (inactive)
66 | COc1cccc(CN(C(=O)CC(C)(C)C)[C@H]2C[C@@H](C(=O)N3CCNCC3)N(Cc3ccc4c(c3)OCO4)C2)c1 (10 µM) | 0.0543 | 102% (inactive)
